Experimental data taken from ChEMBL document CHEMBL1157539, “Thousands of chemical starting points for antimalarial lead identification” (Nature, 2010).

Legend:
Assay type in all cases: functional
[1] = system: Plasmodium falciparum; assay: GSK_TCMDC: Inhibition of Plasmodium falciparum 3D7 in whole red blood cells, using parasite LDH activity as an index of growth. Test compounds present at 2uM
[2] = system: Plasmodium falciparum; assay: GSK_TCMDC: Inhibition of Plasmodium falciparum Dd2 in whole red blood cells, using parasite LDH activity as an index of growth. Test compounds present at 2uM
[3] = system: HepG2; assay: GSK_TCMDC: Percent inhibition of human HepG2 cell line. Test compounds present at 10uM.

Compound	Inhibition [1] [%]	Inhibition [2] [%]	Inhibition [3] [%]
CC(Cc1ccc(OCCCCOc2ccccc2)cc1)NCCc1ccc(Oc2ccccc2)cc1 (stereo not drawn)	89	95	99
O=C(Nc1cccc(C(F)(F)F)c1)NC1CCN(c2ccnc3ccccc23)CC1.O=C(O)C(F)(F)F	100	43	23
O=C(Nc1ccc2oc(-c3ccc(Br)cc3)nc2c1)c1ccc([N+](=O)[O-])o1	92	21	9
CCCNC(=O)c1ccc(N2CCC(c3ccccc3C)CC2)nc1.O=C(O)C(F)(F)F	86	80	6
CCc1c(CCNCCCCCNCCc2ccc(OC)c(OC)c2CC)ccc(OC)c1OC.Cl	100	1	59
COc1ccc(CNC2CCN(C)CC2)cc1-c1ccc(S(=O)(=O)NCCc2ccccn2)c(F)c1.O=C(O)C(F)(F)F	100	55	3
Cc1cc(NC(=O)c2cccs2)ccc1OC1CCN(Cc2ccc(F)cc2)C1.O=C(O)C(F)(F)F (stereo not drawn)	95	92	0
N#Cc1ccc(/C=C/C(=O)NCCCCCN2CCCN(C(=O)Nc3ccc(Cl)c(C(F)(F)F)c3)CC2)cc1	98	13	28
COc1ccc2nc(C)cc(NCc3cccc4ccccc34)c2c1.Cl	100	72	28
CN1CCN(c2ccnc3ccc(NC(=O)Nc4ccc5ccccc5c4)cc23)CC1.Cl	100	99	2
O=C(Nc1cccc(-c2nn3ncccc3c2-c2ccnc(Nc3ccccc3)n2)c1)c1c(F)cccc1F	98	96	51
Cn1cc(CCNc2ccnc(NCCc3coc4ccccc34)n2)c2ccccc21	87	28	26
CCC(C)(C)C1CCc2nc(N)nc(N)c2C1.Cl (stereo not drawn)	95	97	71
N#Cc1ccc(NC2(C(=O)N3CCN(c4cccc(Cl)c4)CC3)CC2)c2ccccc12	94	66	0
CC1C(c2cccc(Cl)c2)OCC(C)(C)N1C(=O)CCN1CCCCC1.Cl (stereo not drawn)	88	5	2
Cc1[nH]c(C)c(-c2ccc(Oc3ccc(F)cc3)cc2)c(=O)c1Cl	99	98	14
